PubChem BioAssay AID504340 (NMMLSC, 2011)
Calls of active or inactive are those of the source.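 Rule for the calls: active = GFP response above 150% of the DMSO control; inconclusive = Under 70 cell events counted for a yeast strain; inactive = the rest.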

Assay: yeast TOR pathway CIT2-GFP reporter retest – flow cytometry, third cherry pick, single plex, confirmation (AID 504340);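 note: median GFP fluorescence over all cells with no mother versus daughter split; sample signal as a ratio to the plate DMSO mean so 100% equals DMSO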
Settings: S. cerevisiae CIT2-GFP strain, 3 h, at 10 µM, stronger effect = higher value

Question: For `C/C(O)=C(\C#N)C(=O)Nc1cc(Br)ccc1Br`, which GFP response vs DMSO is on record?
Answer: 116% (inactive)

Question: Which GFP response vs DMSO does the source give for `CCN1CCN(c2ncnc3ccc(Br)cc23)CC1` here?
Answer: 109% (inactive)

Question: With `CN(C)C(=O)Oc1ccnc2cc(Cl)ccc12` as the molecule, how does the GFP response vs DMSO read?
Answer: 106% (inactive)

Question: For `CN(C)C(=O)Oc1ccc(Cl)c2cccnc12`, which GFP response vs DMSO is on record?
Answer: 104% (inactive)

Question: Which GFP response vs DMSO does the source give for `Cc1ccc2c(c1N)C(=O)c1ccccc1C2=O` here?
Answer: 109% (inactive)

Question: With `CN1CCN(c2ncnc3ccc(Br)cc23)CC1` as the molecule, how does the GFP response vs DMSO read?
Answer: 103% (inactive)
